The values below come from PubChem BioAssay (EPA / NIEHS).

Read-out in test [1]: Monocyte Chemoattractant Protein-1 (MCP1), CCL2 (gene 6347)
Kind of test: BSK_hDFCGF_MCP1: BioMAP Diversity Plus: hDFCGF Assay for Monocyte Chemoattractant Protein-1 (MCP1) Biomarker Activity (AID 2284285). Particulars: primary human foreskin fibroblasts. In a few lines: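 MCP-1 ELISA readout was taken 24 hours after dosing primary human dermal fibroblasts in the hDFCGF system, with DMSO as baseline. Parallel sulforhodamine B staining of total protein tracked overt cytotoxicity.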

Read-out in test [2]: Intercellular Adhesion Molecule 1 (ICAM1), ICAM1 (gene 3383)
The test can be described thus: BSK_hDFCGF_ICAM1: BioMAP Diversity Plus: hDFCGF Assay for Intercellular Adhesion Molecule 1 (ICAM1) Biomarker Activity (AID 2284287). Particulars: primary human foreskin fibroblasts. In short, it runs like this: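 ICAM-1 ELISA readout 24 h after dosing, DMSO as baseline, in human dermal foreskin fibroblast cultures. Cytotoxicity checked in parallel wells by SRB staining (0.1% SRB, 10% TCA fixation, 560 nm).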

Read-out in test [3]: Thrombomodulin, THBD (gene 7056)
The test can be described thus: BSK_LPS_Thrombomodulin: BioMAP Diversity Plus: LPS Assay for Thrombomodulin Biomarker Activity (AID 2284296). Particulars: primary human HUVEC with PBMC. In short, it runs like this:
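Thrombomodulin on the surface of LPS-activated endothelial/PBMC co-cultures was quantified by ELISA at 24 hours post-dosing, with DMSO as baseline. Parallel SRB total-protein staining flagged overt cytotoxicity.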

Read-out in the next test: CD69, CD69 (gene 969)
Kind of test: BSK_LPS_CD69: BioMAP Diversity Plus: LPS Assay for CD69 Biomarker Activity (AID 2284303). Particulars: primary human HUVEC with PBMC. In a few lines:
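CD69 surface levels were read by ELISA after 24 h chemical treatment of an LPS-stimulated HUVEC plus PBMC co-culture; positive-direction fit against DMSO vehicle.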

Read-out in test [4]: Vascular cell adhesion molecule 1 (VCAM1), VCAM1 (gene 7412)
The test can be described thus: BSK_IMphg_VCAM1: BioMAP Diversity Plus: IMphg Assay for Vascular cell adhesion molecule 1 (VCAM1) Biomarker Activity (AID 2284286). The note with it: primary human endothelial cells with macrophages. In a few lines: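 ELISA read-out of VCAM-1 on venular endothelial cell/macrophage co-cultures at 24 h post-treatment, with DMSO as baseline and positive-direction fitting. Parallel sulforhodamine B total-protein staining (560 nm) served as the overt cytotoxicity measure.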

Read-out in the next test: CD40, CD40 (gene 958)
Kind of test: BSK_IMphg_CD40: BioMAP Diversity Plus: IMphg Assay for CD40 Biomarker Activity (AID 2284288). Particulars: primary human endothelial cells with macrophages. In a few lines: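 ELISA read-out of cell-surface CD40 at 24 h in human venular endothelial cell/macrophage co-cultures. Activity fitted in the positive direction against DMSO; parallel SRB staining (560 nm) gauges overt cytotoxicity.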

Read-out in test [5]: Interleukin-1 alpha (IL1a), IL1A (gene 3552)
Kind of test: BSK_IMphg_IL1a: BioMAP Diversity Plus: IMphg Assay for Interleukin-1 alpha (IL1a) Biomarker Activity (AID 2284290). The note with it: primary human endothelial cells with macrophages. In a few lines:
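IL-1α is quantified by ELISA at 24 h in the endothelial/macrophage IMphg co-culture, with gain of signal fitted relative to DMSO. Parallel SRB total-protein staining flags overt toxicity.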

Read-out in test [6]: E-selectin (Homo sapiens) (UniProt P16581)
Kind of test: BSK_IMphg_ESelectin: BioMAP Diversity Plus: IMphg Assay for Eselectin Biomarker Activity (AID 2284291). The note with it: primary human endothelial cells with macrophages. In short, it runs like this: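 Analysed against DMSO baseline in the positive fitting direction, this endpoint is an ELISA read of E-selectin. It comes from human venular endothelial cells co-cultured with macrophages, sampled 24 h post-dose.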

Read-out in test [7]: Macrophage colony-stimulating factor (MCSF), CSF1 (gene 1435)
The test can be described thus: BSK_IMphg_MCSF: BioMAP Diversity Plus: IMphg Assay for Macrophage colony-stimulating factor (MCSF) Biomarker Activity (AID 2284293). The note with it: primary human endothelial cells with macrophages. In a few lines:
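M-CSF was measured by ELISA in human venular endothelial cell/macrophage co-cultures dosed for 24 hours. Sulforhodamine B staining of parallel cultures assessed cytotoxicity; data fitted against DMSO baseline.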

Read-out in test [8]: Interleukin-10 (IL10), IL10 (gene 3586)
The test can be described thus: BSK_IMphg_IL10: BioMAP Diversity Plus: IMphg Assay for Interleukin-10 (IL10) Biomarker Activity (AID 2284294). Particulars: primary human endothelial cells with macrophages. In a few lines:
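IL-10 read by ELISA after 24 h chemical exposure of primary human venular endothelial cell/macrophage cocultures, with DMSO as baseline. Parallel SRB staining (560 nm) gauged overt cytotoxicity.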

Test [9] can be described thus: BSK_IMphg_SRB.Mphg: Macrophage Viability Assessment in the BioMAP Diversity Plus: IMphg Assay (AID 2284295). Particulars: primary human endothelial cells with macrophages. In short, it runs like this:
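Cytotoxicity read-out: parallel cultures fixed with 10% TCA, stained with 0.1% sulforhodamine B, read at 560 nm. System combines venular endothelium and macrophages; sampled 24 h post-dosing, fitted positively relative to DMSO control.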

The nature of test [10]: IUF_NPC2c_oligodendrocyte_migration_120hr: Leibniz Research Institute for Environmental Medicine (IUF) 120-hour Neural Progenitor Cell Migration Assay for Oligodendrocyte Migration (NPC2c) (AID 2284297).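 Further: O4-positive oligodendrocyte migration distance divided by radial glia migration distance.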 In short, it runs like this:
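Primary hNPC spheres migrating on extracellular matrix, exposed five days to a 7-point dilution series with solvent control. Oligodendrocyte migration was scored by high-content imaging of O4 immunostaining and expressed relative to radial glia distance.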

Test [11] can be described thus: IUF_NPC2a_radial_glia_migration_120hr: Leibniz Research Institute for Environmental Medicine (IUF) 120-hour Neural Progenitor Cell Migration Assay for Radial Glia Migration (NPC2a) (AID 2284298). In short, it runs like this: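 In this multiplexed test, fetal hNPC spheres migrate radially on poly-D-lysine/laminin in N2 medium (37C, 5% CO2, pH 7.2-7.6) under continuous compound exposure over five days. Migration is scored at 120 h from automated Hoechst nuclear imaging.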

Test [12] in a line: IUF_NPC2a_radial_glia_migration_72hr: Leibniz Research Institute for Environmental Medicine (IUF) 72-hour Neural Progenitor Cell Migration Assay for Radial Glia Migration (NPC2a) (AID 2284299). In a few lines:
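Readout: mean of four manual brightfield measurements of radial glia migration distance (um) at 72 h. hNPC spheres (0.3 mm) exposed to 7 compound concentrations plus solvent control on PDL/laminin, 37C, 5% CO2; activity fitted relative to DMSO.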

Test [13] is described as follows: IUF_NPC2b_neuronal_migration_120hr: Leibniz Research Institute for Environmental Medicine (IUF) 120-hour Neural Progenitor Cell Migration Assay for Neuron Migration (NPC2b) (AID 2284300). In a few lines:
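Neurons identified by TUBB3 immunostaining and Hoechst nuclei; migration distance measured automatically on fixed wells at 120 h, normalized to glia migration. Exposure spanned five days of differentiation in N2 medium, seven test concentrations.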

The nature of test [14]: IUF_NPC3_neuronal_differentiation_120hr: Leibniz Research Institute for Environmental Medicine (IUF) 120-hour Neuronal Differentiation Assay (NPC3) (AID 2284301). In short, it runs like this: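 Value is percent TUBB3-positive neurons among Hoechst-stained nuclei in the migration area, scored by trained CNN after 120 h differentiation. Primary hNPC spheres on poly-D-lysine/laminin, N2 medium, continuous dosing from day 0, half-refeed day 3; DMSO reference.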

Test [15] can be described thus: IUF_NPC4_neurite_length_120hr: Leibniz Research Institute for Environmental Medicine (IUF) 120-hour Neuronal Morphology Assay for Neurite Length (NPC4) (AID 2284302). In a few lines:
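Neurite length, the mean in um across TUBB3-stained neurons, is derived by skeletonization of high-content images after 120 h differentiation. Compound exposure, 7 concentrations plus solvent control, ran from plating of hNPC spheres on poly-D-lysine/laminin, with medium half-replaced on day 3.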

A short description of test [16]: IUF_NPC5_oligodendrocyte_differentiation_120hr: Leibniz Research Institute for Environmental Medicine (IUF) 120-hour Oligodendrocyte Differentiation Assay (NPC5) (AID 2284304; active means hit-call score of the fitted dose curve at least 0.9, where 1 is the maximum;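 further: primary human fetal neural progenitor spheres plated to migrate and differentiate; share of O4-positive cells among Hoechst nuclei found by CNN image analysis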). In a few lines: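 Human primary NPC neurospheres migrating and differentiating on laminin for 120 h under continuous compound exposure (serial dilution, solvent control). Endpoint: percent O4+ oligodendrocytes among Hoechst nuclei, detected by CNN image analysis, with DMSO as negative control.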

Read-out in test [17]: TIMP metallopeptidase inhibitor 2 (TIMP2), TIMP2 (gene 7077)
Kind of test: BSK_hDFCGF_TIMP2: BioMAP Diversity Plus: hDFCGF Assay for TIMP metallopeptidase inhibitor 2 (TIMP2) Biomarker Activity (AID 2284289). Particulars: primary human foreskin fibroblasts. In a few lines:
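Primary human foreskin fibroblasts in the hDFCGF system, dosed for 24 h; TIMP-2 level measured by ELISA, fitted in the positive direction against DMSO; cytotoxicity checked in parallel by sulforhodamine B total protein staining.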

Test [18] in a line: BSK_IMphg_SRB: Viability Assessment in the BioMAP Diversity Plus: IMphg Assay (AID 2284292).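 Further: measured one day after compound addition.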 The note with it: primary human endothelial cells with macrophages. In short, it runs like this:
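SRB viability endpoint: cultures of human endothelial cells plus macrophages fixed with 10% TCA, stained with 0.1% SRB, read at 560 nm 24 h post-dosing. Only gain-of-signal fitted, relative to DMSO.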

“And” between values parts separate entries of the source, which are not always exact repeats. Equal entries are not always repeated. Records with an inconclusive call do not appear. A structure can be active in one record and inactive in another. The source made the active and inactive calls. How the source made its calls, unless noted: active means hit-call score of the fitted dose curve at least 0.9, where 1 is the maximum; inactive means score below 0.9.

E-selectin (Homo sapiens), sequence (P16581 whole entry, looked up): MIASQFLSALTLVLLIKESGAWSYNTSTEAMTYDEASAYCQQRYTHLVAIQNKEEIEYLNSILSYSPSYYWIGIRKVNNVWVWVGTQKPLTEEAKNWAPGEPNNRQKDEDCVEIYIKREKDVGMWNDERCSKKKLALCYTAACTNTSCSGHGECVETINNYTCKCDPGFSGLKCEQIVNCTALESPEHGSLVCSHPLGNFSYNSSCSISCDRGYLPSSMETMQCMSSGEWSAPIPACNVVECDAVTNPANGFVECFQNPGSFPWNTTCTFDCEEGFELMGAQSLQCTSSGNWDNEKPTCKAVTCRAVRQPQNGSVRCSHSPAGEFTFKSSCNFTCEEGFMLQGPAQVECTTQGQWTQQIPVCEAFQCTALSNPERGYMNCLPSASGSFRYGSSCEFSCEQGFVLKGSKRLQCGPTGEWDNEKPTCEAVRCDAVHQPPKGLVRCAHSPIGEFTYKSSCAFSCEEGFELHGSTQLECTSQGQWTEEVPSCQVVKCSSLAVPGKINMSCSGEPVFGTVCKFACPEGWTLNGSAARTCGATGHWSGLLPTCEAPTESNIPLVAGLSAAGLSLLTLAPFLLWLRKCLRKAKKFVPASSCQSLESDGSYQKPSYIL

For `CCCCC(CC)COP(=O)(O)OCC(CC)CCCC` (stereo unspecified), the AC50 in [1] was 32.2 µM (active); in the test with CD69, CD69 (gene 969), 987 nM (active). Besides, the outcome in test [2] is “inactive”; in test [3] it was “inactive”; with CD69, CD69 (gene 969), “inactive”.

Take `FC1CC(F)(F)C(F)(F)C1(F)F` (stereo unspecified): the outcome in [1] is “inactive”; in [4] it was “inactive”; in test [2], “inactive”; with CD40, CD40 (gene 958) it was “inactive”; in [5], “inactive”; in test [6], “inactive”. Moreover, the outcome in test [7] is “inactive”; in [8], “inactive”; in test [9], “inactive”; in [3] it was “inactive”; in the test with CD69, CD69 (gene 969), “inactive”.

`CC(CCl)OP(=O)(OC(C)CCl)OC(C)CCl` (stereo unspecified): the compound was called inactive in test [10], in [11], in test [12], in test [13], in test [14] and in test [15]. In addition, the AC50 in test [16] is 5.43 µM (active).

Take `CCCCCCOC(=O)c1ccccc1O`: the AC50 in test [1] was 18.2 µM (active) and 22.9 µM (active); in test [2] it was 37.9 µM (active) and 29.9 µM (active); in test [17], 31.2 µM (active) and 20.2 µM (active); with CD69, CD69 (gene 969) it was 39.4 µM (active) and 46.4 µM (active). Further, the result in test [3] was inactive.

`FC(F)(F)C(F)(F)C(F)(F)CI`: the outcome in [1] is “inactive”; in test [4], “inactive”; in test [2], “inactive”; with CD40, CD40 (gene 958), “inactive”; in test [5] it was “inactive”; in test [7], “inactive”. For the same compound, the outcome was “inactive” in test [8]; “inactive” in test [9]; “inactive” in test [3]; “inactive” in the test with CD69, CD69 (gene 969). In addition, the AC50 in [3] is 1.34 µM (active).

With `FC(F)(F)C(F)(F)C(F)(F)C(F)(F)C(F)(F)C(F)(F)C(F)(F)Br`, the outcome is “inactive” in [1]; “inactive” in [4]; “inactive” in test [2]; “inactive” with CD40, CD40 (gene 958); “inactive” in test [5]; “inactive” in [7]. The outcome in [8] is “inactive”; in [9] it was “inactive”; in test [3], “inactive”; with CD69, CD69 (gene 969) it was “inactive”.

Regarding `OCC(F)(F)C(F)(F)C(F)(F)F`, the outcome in [1] is “inactive”; in test [4], “inactive”; in test [2], “inactive”; with CD40, CD40 (gene 958), “inactive”; in test [5], “inactive”; in [18] it was “inactive”. Also, the outcome is “inactive” in [7]; “inactive” in [8]; “inactive” in test [9]; “inactive” in [3]; “inactive” in the test with CD69, CD69 (gene 969).

Regarding `O=P(O)(O)OCCC(F)(F)C(F)(F)C(F)(F)C(F)(F)C(F)(F)C(F)(F)F`, the outcome in test [1] is “inactive”; in test [4], “inactive”; in [2], “inactive”; with CD40, CD40 (gene 958), “inactive”; in test [5], “inactive”; in test [7] it was “inactive”. Also, the outcome is “inactive” in test [8]; “inactive” in [9]; “inactive” in test [3]; “inactive” in the test with CD69, CD69 (gene 969).

Consider `COC(=O)CCC(F)(F)C(F)(F)C(F)(F)C(F)(F)F`, for which the outcome in test [1] was “inactive”; in test [4], “inactive”; in [2], “inactive”; with CD40, CD40 (gene 958) it was “inactive”; in [5], “inactive”; in [7], “inactive”. Further, the outcome in test [8] was “inactive”; in test [9], “inactive”; in test [3] it was “inactive”; with CD69, CD69 (gene 969) it was “inactive”. In test [8], the AC50 was 7.74 µM (active).
